Source: PubChem BioAssay (NCATS)
Inconclusive results are not listed. Active and inactive are the calls of the source. Unless noted, calls follow the shape of the dose curve; as a rule, active = well fitted curve in the direction sought with a large enough effect; inconclusive = small, poorly fitted or top-dose-only effect, or another doubt; inactive = no such curve, though single readings can be large; an effect the other way counts as inactive or inconclusive.

How the values were obtained:
[1] = Validation of Assay for Modulators of Lamin A Splicing (AID 1459; active = well fitted curve in the direction sought with a large enough effect in the signal ratio; the % refers to the signal ratio;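 also: cells exposed to compound for two days before reading; 0% is about no effect; ratio rise marks activators and ratio drop marks inhibitors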)
Procedure, shortened: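 HeLa S3 lamin A-EGFP/DsRed2 stable clone, 600 cells/well, Opti-MEM 2% FBS; compounds by pin tool; 48 hrs, 37 °C/5% CO2; Acumen 488 nm scan, objects 10-100 um; GFP/RFP intensity ratio.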

[2] = target: DNA repair nuclease/redox regulator APEX1 (Homo sapiens) (UniProt P27695); assay: qHTS Validation Assay for Inhibitors of the Human Apurinic/apyrimidinic Endonuclease 1 (APE1) (AID 1705;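 also: TAMRA fluorescence gain over two minutes as APE1 cuts a quenched THF abasic duplex; series mostly up to about 57 µM; % is scaled to controls: 0 for no effect and ±100 for the full control effect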)
Procedure, shortened: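 qHTS, 1536-well. APE1 + cpd 15 min RT → 50 nM TAMRA/BHQ-2 THF-abasic dsDNA substrate → kinetic fluorescence, 3 reads/60 s; delta(read3−read1) = reaction progress. No-enzyme buffer = negative control.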

[3] = Counterscreen for APE1 Inhibitors: Fluorescent Dye Displacement Validation Assay (AID 1707);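 also: plate controls were ThO with dsDNA and no compound for no effect and ThO without dsDNA for full effect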
Procedure, shortened: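 Counterscreen flags promiscuous DNA binders: compounds displacing ThO from duplex DNA (abasic THF site, 50 nM) reduce 540 nm emission (480 nm excitation). ThO 250 nM final; Tris-HCl pH 7.5 with NaCl, MgCl2 and Tween-20.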

[4] = target: Endonuclease 4 (Escherichia coli (strain K12)) (UniProt P0A6C1); assay: Counterscreen for APE1 Inhibitors: qHTS Validation Assay for Inhibitors of Endonuclease IV (AID 1708); also: % is scaled to controls: 0 for no effect and ±100 for the full control effect
Procedure, shortened: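 Incision of a double-stranded 50 nM TAMRA/BHQ-2 abasic substrate was followed kinetically (525/598 nm, reads every 60 s) after 15 min enzyme–compound preincubation with 2 nM EndoIV in pH 7.5 Tris buffer with MgCl2, DTT and Tween-20; concentration-response format.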

[5] = qHTS for differential inhibitors of proliferation of Plasmodium falciparum line 7G8 (AID 1815);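 also: parasite growth measured after three days of incubation; plate controls were vehicle wells for no effect and reference inhibitor wells for full effect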
[6] = qHTS for differential inhibitors of proliferation of Plasmodium falciparum line GB4 (AID 1816); conditions: Potency: Plasmodium falciparum GB4 proliferation inhibition;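 also: parasite growth measured after 72 h incubation; 0% = vehicle DMSO and -100% = reference inhibitor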
[7] = qHTS for differential inhibitors of proliferation of Plasmodium falciparum line 3D7 (AID 1876);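 also: parasite growth measured after three days of culture; 0% = vehicle wells and -100% = reference inhibitor wells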
[8] = qHTS for differential inhibitors of proliferation of Plasmodium falciparum line D10 (AID 1877);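 also: parasites grown with compound for 72 h before DNA staining; plate controls were vehicle wells for no effect and reference inhibitor wells for full effect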
[9] = qHTS for differential inhibitors of proliferation of Plasmodium falciparum line Dd2 (AID 1882); conditions: Potency: Plasmodium falciparum Dd2 proliferation inhibition;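 also: series mostly up to about 29 µM; plate controls were DMSO vehicle for no effect and 0.29 µM artemisinin for full effect; nearly all actives have a fitted effect of over 65% in size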
Procedure, shortened: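 SYBR Green DNA fluorescence (ex 485, em 535 nm) after overnight lysis quantifies parasite growth; compound exposure lasted 72 h at 37 C on infected red cells at 2.5% hematocrit, 0.3% parasitemia (final). Artemisinin 0.29 uM and vehicle wells define normalization.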

[10] = qHTS for differential inhibitors of proliferation of Plasmodium falciparum line W2 (AID 1883); conditions: Potency: Plasmodium falciparum W2 proliferation inhibition;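 also: parasites grown with compound for 72 h before lysis and staining; 0% = vehicle wells and -100% = control inhibitor wells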
[11] = qHTS for differential inhibitors of proliferation of Plasmodium falciparum line HB3 (AID 1886); conditions: Potency: Plasmodium falciparum HB3 proliferation inhibition;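 also: parasites grown with compound for 72 h before SYBR Green readout; plate controls were vehicle for no effect and reference inhibitor for full effect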
[12] = target: Ferritin light chain (Equus caballus) (UniProt P02791); assay: qHTS Validation Assay for Identification of Novel General Anesthetics (AID 2323); also: series mostly up to about 77 µM; % is scaled to controls: 0 for no effect and ±100 for the full control effect
Procedure, shortened: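 Fluorescence at 535 nm (excitation 380 nm) reported loss of 1-AMA binding to horse-spleen apoferritin (10 uM) in PBS with 50% saturated 1-aminoanthracene, after 10 min room-temperature incubation with compound; values from Hill fits of normalized response.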

[13] = target: ATP-dependent DNA helicase Q1 (Homo sapiens) (UniProt P46063); assay: qHTS Validation Assay for Inhibitors of RecQ-Like Dna Helicase 1 (RECQ1) (AID 2353);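 also: plate controls were DMSO vehicle for no effect and enzyme-free control for full effect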
Procedure, shortened: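 RECQ1T1 50 nM; forked duplex (20 bp + 30-nt ss tails) 200 nM, ATP 2 mM final; pH 8.0, 2 mM MgCl2, 2.5 ug/ml poly(dI-dC); 15 min compound preincubation; discontinuous kinetic read over 2 h at RT.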

[14] = target: M-phase phosphoprotein 8 (Homo sapiens) (UniProt Q99549); assay: qHTS Validation Assay for Inhibitors for MPP8 Chromodomain Interactions with Methylated Histone Tails (AID 488949);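 also: 50 nM MPP8 with 50 nM peptide preformed then compounds added for 30 min; AlphaScreen signal from MPP8 chromodomain bound to biotinylated H3K9me3 peptide; top concentration of the series differs between compounds; % is scaled to controls: 0 for no effect and ±100 for the full control effect; nearly all actives have a fitted effect of over 55% in size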
Procedure, shortened: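 50 nM MPP8 + 50 nM b-H3K9me3 peptide, PBS pH 7.4/0.01% Tween-20, 30 min RT; + cpd 30 min RT; + AlphaScreen donor/Ni-chelate acceptor beads 10 ug/mL final, 30 min dark; luminescence read.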

[15] = target: Thyrotropin receptor (Homo sapiens) (UniProt P16473); assay: qHTS Assay for Antagonists of the Thyroid Stimulating Hormone Receptor (AID 488980); also: series mostly up to about 58 µM; 0% is about no effect
Procedure, shortened: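 Readout is cAMP by HTRF competition between cellular cAMP and cAMP-d2 for a cryptate-labelled antibody. Antagonism was assessed in TSHR-transfected HEK293 cells stimulated with 4 nM TSH (EC80, final) in the presence of RO 20-1724.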

[16] = target: Thyrotropin-releasing hormone receptor (Homo sapiens) (UniProt P34981); assay: qHTS for Small Molecule Agonists and Allosteric Enhancers of Human TRH Receptor: Validation Screen for Agonists (AID 493127;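 active = calcium activation more than 3 SD above the typical response in the agonist read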;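 also: intracellular calcium rise by fluo-8 fluorescence before TRH EC20 addition; 0% is about no effect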); conditions: TRH receptor agonist cell assay; at 2 µM; hits give high values
Procedure, shortened: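 Compounds are added by online pintool to dye-loaded TRHR cells while fluorescence is recorded every second. A rise in calcium signal during the agonist read marks activation; a later 10 nM TRH addition (EC20) serves the separate enhancer mode.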

[17] = target: Galactokinase (Homo sapiens) (UniProt P51570); assay: qHTS Validation Assay for Inhibitors of Human Galactokinase (GALK) (AID 493189); also: 0% is about no effect
Procedure, shortened: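 5 nM GALK / 100 uM galactose / 35 uM ATP, 20 mM HEPES pH8.0, 5 mM MgCl2, 60 mM NaCl, 1 mM DTT, 0.01% BSA (final). RT 1 h; Kinase-Glo Plus luminescence.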

[18] = Validation screen for small molecules that induce DNA re-replication in SW480 colon adenocarcinoma cells (AID 504364); also: 0% is about no effect
Procedure, shortened: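 Image-based qHTS: compounds were incubated with SW480 cells for 48 hr, nuclei stained with Hoechst, and per-nucleus fluorescence intensity scanned to flag cells with excess DNA content.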

[19] = qHTS Assay for Modulators of Human Peripheral Myelin Protein 22 (PMP22) Expression/Activity (AID 1967; active = well fitted curve in the direction sought with a large enough effect in the signal ratio; the % refers to the signal ratio;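 also: 0% = untreated cells and 100% end not stated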)
Procedure, shortened: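 Luminescence ratio of Pmp22 promoter-driven green luciferase to EF-alpha-driven red luciferase, in engineered mouse MSC80 Schwann cells, served as read-out. Compounds were incubated 24h; untreated cells defined 0% Activity; curves were classified by r2, magnitude and activity.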

[20] = Validation screen for small molecules that induce DNA re-replication in MCF 10A normal breast cells (AID 463097); also: 0% is about no effect; nearly all actives have a fitted effect of over 60% in size
Procedure, shortened: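 Image-based qHTS: normal breast cells are incubated with compound for 48 hr, stained with Hoechst, and scanned for total nuclear fluorescence. Compounds raising the fraction of nuclei with elevated DNA content count as re-replication inducers.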

[21] = Quantitative high throughput screen for delayed death inhibitors of the malarial parasite plastid, 96 hour incubation (AID 488745);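 also: luciferase-expressing P. falciparum in erythrocytes at 2% hematocrit and 0.1% parasitemia; series mostly up to about 29 µM; % is scaled to controls: 0 for no effect and ±100 for the full control effect; nearly all actives have a fitted effect of over 70% in size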
Procedure, shortened: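 Readout is firefly luciferase luminescence from an integrated reporter in P. falciparum; lower signal marks inhibited growth. Cultures at 2% hematocrit and 0.1% parasitemia were treated with compound across two generations (96 h, 37 C, 5% CO2).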

[22] = Quantitative high throughput screen for delayed death inhibitors of the malarial parasite plastid, 48 hour incubation (AID 488752); also: % is scaled to controls: 0 for no effect and ±100 for the full control effect; nearly all actives have a fitted effect of over 65% in size
Procedure, shortened: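 First, compound was pinned into RPMI 1640 medium containing 0.5% Albumax. Next, reporter-parasite-infected erythrocytes were added to 2% hematocrit and 0.1% parasitemia. After 48 h at 37 C under 5% CO2, luciferase detection reagent was added and luminescence read.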

Sequence of Thyrotropin-releasing hormone receptor (Homo sapiens) (P34981 whole entry, looked up): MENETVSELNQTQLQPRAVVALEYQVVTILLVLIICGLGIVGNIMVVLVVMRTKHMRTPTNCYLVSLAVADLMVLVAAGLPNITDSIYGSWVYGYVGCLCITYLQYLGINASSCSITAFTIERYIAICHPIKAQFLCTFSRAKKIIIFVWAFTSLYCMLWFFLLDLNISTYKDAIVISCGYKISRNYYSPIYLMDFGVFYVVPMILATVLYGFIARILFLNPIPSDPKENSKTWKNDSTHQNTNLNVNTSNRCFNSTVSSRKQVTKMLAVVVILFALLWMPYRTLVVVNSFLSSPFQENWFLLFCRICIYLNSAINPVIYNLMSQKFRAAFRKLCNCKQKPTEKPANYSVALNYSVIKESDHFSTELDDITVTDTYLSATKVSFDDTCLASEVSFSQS
Sequence of Galactokinase (Homo sapiens) (P51570 whole entry, looked up): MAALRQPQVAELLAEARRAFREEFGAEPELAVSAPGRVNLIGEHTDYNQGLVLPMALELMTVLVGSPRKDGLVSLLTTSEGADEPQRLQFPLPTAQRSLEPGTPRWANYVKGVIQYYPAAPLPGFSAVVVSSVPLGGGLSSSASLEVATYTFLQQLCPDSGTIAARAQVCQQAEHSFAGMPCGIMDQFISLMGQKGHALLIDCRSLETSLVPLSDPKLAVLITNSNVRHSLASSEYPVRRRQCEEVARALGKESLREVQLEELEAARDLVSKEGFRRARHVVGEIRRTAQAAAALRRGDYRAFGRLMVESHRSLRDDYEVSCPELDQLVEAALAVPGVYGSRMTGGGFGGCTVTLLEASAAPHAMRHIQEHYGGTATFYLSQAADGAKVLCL
Sequence of ATP-dependent DNA helicase Q1 (Homo sapiens) (P46063 whole entry, looked up): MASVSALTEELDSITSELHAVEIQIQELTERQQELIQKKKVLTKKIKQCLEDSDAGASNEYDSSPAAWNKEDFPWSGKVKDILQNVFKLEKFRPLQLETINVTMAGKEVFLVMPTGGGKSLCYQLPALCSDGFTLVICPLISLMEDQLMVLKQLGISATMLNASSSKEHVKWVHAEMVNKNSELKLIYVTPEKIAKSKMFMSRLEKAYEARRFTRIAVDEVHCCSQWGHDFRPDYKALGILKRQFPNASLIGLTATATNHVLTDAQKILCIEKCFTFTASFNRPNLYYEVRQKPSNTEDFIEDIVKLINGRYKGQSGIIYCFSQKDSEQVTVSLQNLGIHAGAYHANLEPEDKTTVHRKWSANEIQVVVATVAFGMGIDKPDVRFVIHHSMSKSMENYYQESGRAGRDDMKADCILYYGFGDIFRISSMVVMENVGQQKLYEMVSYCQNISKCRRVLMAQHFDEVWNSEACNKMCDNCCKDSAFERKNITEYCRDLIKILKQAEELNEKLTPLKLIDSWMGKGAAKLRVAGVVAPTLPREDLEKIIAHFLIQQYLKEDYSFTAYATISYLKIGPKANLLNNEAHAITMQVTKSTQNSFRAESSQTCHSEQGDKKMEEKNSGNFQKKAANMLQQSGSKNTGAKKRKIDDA
Sequence of Ferritin light chain (Equus caballus) (P02791 2-175 limits assumed): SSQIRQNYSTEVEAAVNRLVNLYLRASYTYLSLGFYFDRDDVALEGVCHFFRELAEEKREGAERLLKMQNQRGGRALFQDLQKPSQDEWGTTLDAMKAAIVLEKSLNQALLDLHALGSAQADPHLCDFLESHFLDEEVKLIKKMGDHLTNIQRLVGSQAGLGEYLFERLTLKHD
Sequence of DNA repair nuclease/redox regulator APEX1 (Homo sapiens) (P27695 whole entry, looked up): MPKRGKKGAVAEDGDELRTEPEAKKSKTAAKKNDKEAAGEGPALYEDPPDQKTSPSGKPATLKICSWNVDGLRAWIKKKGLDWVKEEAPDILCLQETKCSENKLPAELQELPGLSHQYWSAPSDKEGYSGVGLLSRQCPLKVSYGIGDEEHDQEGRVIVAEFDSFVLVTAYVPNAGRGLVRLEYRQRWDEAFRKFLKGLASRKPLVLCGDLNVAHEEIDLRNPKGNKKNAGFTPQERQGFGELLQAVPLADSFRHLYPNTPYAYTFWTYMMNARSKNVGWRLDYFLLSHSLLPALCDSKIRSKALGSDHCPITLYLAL
Sequence of M-phase phosphoprotein 8 (Homo sapiens) (Q99549 whole entry, looked up): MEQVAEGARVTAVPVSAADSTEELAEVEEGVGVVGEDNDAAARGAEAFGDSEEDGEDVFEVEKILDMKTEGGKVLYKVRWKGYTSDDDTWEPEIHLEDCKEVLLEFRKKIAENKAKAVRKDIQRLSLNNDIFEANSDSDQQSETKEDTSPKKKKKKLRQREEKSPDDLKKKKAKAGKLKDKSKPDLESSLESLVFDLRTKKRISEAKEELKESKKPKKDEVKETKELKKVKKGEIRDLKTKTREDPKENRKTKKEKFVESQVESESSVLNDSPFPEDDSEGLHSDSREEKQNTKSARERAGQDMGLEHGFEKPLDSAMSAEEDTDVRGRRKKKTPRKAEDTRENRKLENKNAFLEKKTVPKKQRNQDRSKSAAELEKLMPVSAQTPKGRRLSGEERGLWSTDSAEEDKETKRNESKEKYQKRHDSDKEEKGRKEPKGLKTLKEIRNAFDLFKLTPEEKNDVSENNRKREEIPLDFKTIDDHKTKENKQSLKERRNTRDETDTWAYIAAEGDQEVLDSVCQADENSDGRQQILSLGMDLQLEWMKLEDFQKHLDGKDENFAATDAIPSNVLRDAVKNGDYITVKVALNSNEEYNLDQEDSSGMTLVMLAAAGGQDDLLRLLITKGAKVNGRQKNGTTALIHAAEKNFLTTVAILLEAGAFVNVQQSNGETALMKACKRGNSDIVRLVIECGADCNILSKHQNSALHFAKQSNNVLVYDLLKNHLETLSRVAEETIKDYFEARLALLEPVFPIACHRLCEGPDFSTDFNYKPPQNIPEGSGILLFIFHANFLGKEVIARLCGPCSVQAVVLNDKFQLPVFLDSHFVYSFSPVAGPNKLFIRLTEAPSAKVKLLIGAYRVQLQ
Sequence of Thyrotropin receptor (Homo sapiens) (P16473 whole entry, looked up): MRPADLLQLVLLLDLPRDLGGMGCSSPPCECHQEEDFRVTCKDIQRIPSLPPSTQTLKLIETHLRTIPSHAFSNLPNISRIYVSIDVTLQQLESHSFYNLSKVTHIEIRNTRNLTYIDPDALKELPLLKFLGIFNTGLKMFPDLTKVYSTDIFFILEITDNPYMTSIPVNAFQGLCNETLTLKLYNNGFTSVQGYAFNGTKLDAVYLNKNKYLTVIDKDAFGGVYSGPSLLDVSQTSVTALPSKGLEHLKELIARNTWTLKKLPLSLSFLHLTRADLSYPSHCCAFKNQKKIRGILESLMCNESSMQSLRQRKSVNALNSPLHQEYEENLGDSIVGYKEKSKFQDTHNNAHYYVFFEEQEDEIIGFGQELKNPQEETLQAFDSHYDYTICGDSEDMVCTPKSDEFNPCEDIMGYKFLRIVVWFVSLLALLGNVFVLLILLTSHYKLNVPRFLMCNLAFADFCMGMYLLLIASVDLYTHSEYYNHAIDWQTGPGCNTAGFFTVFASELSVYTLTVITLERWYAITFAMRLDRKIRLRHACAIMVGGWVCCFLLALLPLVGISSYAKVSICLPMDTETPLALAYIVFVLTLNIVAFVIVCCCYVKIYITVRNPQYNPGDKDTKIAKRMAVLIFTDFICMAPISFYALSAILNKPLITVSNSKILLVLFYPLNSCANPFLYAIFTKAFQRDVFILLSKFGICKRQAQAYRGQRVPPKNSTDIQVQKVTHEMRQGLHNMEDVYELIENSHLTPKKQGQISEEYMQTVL

CNc1ncnc2c1ncn2[C@@H]1O[C@H](CO)[C@H](O)[C@H]1O
inactive: outcome [1] | Potency [2] | Potency [3] | outcome [4] | Potency [5] | Potency [6] | Potency [7] | Potency [8] | Potency [9] | Potency [10] | Potency [11] | outcome [12] | Potency [13] | Potency [14] | outcome [15] | activation [16] 1.06% | outcome [17] | outcome [18]

Nc1ncnc2c1ncn2[C@@H]1O[C@H](C(=O)NC2CC2)[C@H](O)[C@H]1O
inactive: outcome [1] | Potency [2] | Potency [3] | outcome [4] | Potency [5] | Potency [6] | Potency [7] | Potency [8] | Potency [9] | Potency [11] | outcome [19] | outcome [12] | Potency [13] | outcome [20] | Potency [21] | Potency [22] | Potency [14] | activation [16] 1.12% | outcome [17] | outcome [18]
